Test results as given in PubChem BioAssay (NCATS).
“And” between values parts separate entries of the source, which are not always exact repeats. Equal values may be shown once. Records with an inconclusive call do not appear. The source made the active and inactive calls. Calls follow the shape of the full dose curve.

Experiment: qHTS Assay for Lipid Storage Modulators (AID 1519); as to activity change, negative = inhibition: % is scaled to controls: 0 for no effect and ±100 for the full control effect
Details: Drosophila S3 cells, BODIPY lipid droplet/cell ratio, laser cytometry, cells loaded with oleic acid
Method in brief: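 Cells seeded at 5,000 per well were treated with compounds over a concentration series and loaded with oleic acid (400 uM, as added). Lipid droplet fluorescence (488 nm excitation, 500-530 nm channel) was read by laser-scanning cytometry and normalized to 20 uM Triacsin C.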

[1] = measured here: cell count channel max response
[2] = measured here: lipid channel max response

Compound | activity change, negative = inhibition (at 57.5 µM (top of the series)) | max response [1] | max response [2] | activity change, negative = inhibition (at 25.7 µM (top of the series))
CN1CCCN=C1COC(=O)C(O)(c1ccccc1)C1CCCCC1 (stereo not given) | 5.7% (inactive) | 7.14% | 15.3% | –
COc1ccc2cc(CCC(C)=O)ccc2c1 | – | -11.1% | -11.1% | 1.09% (inactive)
NC(=O)c1ccc([N+](=O)[O-])cc1Cl | -1.34% (inactive) | -11.1% | -9.4% | –
CCCNC(C)(C)COC(=O)c1ccccc1 | – | -4.93% | -6.33% | -1.27% (inactive)
Cn1c([N+](=O)[O-])cnc1COC(N)=O | 7.17% (inactive) | -1.45% and 4.32% | -3% and 14.5% | 1.17% (inactive)
CC1CC(OC(=O)c2ccccc2O)CC(C)(C)C1 (stereo not given) | 7.41% (inactive) | 1.44% | 9.79% | –
Cc1ccsc1/C=C/C1=NCCCN1C | 7.06% (inactive) | 12.1% | 23.6% | –
CCOC(=O)[C@H](CCc1ccccc1)N[C@@H](C)C(=O)N1CCC[C@H]1C(=O)O | – | -1.26% | 0.539% | 0.997% (inactive)
NC(=O)NC1NC(=O)NC1=O (stereo not given) | 4.87% (inactive) | 2.56% | 9.47% | –
NC(N)=NS(=O)(=O)c1ccc(N)cc1 | 6.41% (inactive) | 1.84% and 2.06% | -0.509% and 12.7% | -0.993% (inactive)
C[N+](C)(C)CC[N+]1(C)Cc2c(Cl)c(Cl)c(Cl)c(Cl)c2C1 | 0.877% (inactive) | -22.8% | -20.9% | –
CC(=O)NS(=O)(=O)c1ccc(N)cc1 | 7% (inactive) | 0.487% and 9.27% | -1.3% and 19.7% | -1.25% (inactive)
CCCCCC(C)N (stereo not given) | -8.69% (inactive) | -12.5% | -21.2% | –
COc1ccc(NS(=O)(=O)c2ccc(N)cc2)nn1 | – | 3.32% | 3.23% | 0.554% (inactive)
